Common to all, as to design: scale not given: direction of the effect not stated beside the values
For assay [1], the target named is Protein translocase subunit SecA (Escherichia coli (strain K12)) (UniProt P10408). As to the kind of experiment: Assay to Identify E. coli SecA ATPase Inhibitors. In kind it is functional. The note with it: 30 µM.
The target of assay [2] is T1, Ubiquitin-activating enzyme e1, putative (Leishmania donovani (strain BPK282A1)) (UniProt E9BSI1).
T1 sequence (whole entry): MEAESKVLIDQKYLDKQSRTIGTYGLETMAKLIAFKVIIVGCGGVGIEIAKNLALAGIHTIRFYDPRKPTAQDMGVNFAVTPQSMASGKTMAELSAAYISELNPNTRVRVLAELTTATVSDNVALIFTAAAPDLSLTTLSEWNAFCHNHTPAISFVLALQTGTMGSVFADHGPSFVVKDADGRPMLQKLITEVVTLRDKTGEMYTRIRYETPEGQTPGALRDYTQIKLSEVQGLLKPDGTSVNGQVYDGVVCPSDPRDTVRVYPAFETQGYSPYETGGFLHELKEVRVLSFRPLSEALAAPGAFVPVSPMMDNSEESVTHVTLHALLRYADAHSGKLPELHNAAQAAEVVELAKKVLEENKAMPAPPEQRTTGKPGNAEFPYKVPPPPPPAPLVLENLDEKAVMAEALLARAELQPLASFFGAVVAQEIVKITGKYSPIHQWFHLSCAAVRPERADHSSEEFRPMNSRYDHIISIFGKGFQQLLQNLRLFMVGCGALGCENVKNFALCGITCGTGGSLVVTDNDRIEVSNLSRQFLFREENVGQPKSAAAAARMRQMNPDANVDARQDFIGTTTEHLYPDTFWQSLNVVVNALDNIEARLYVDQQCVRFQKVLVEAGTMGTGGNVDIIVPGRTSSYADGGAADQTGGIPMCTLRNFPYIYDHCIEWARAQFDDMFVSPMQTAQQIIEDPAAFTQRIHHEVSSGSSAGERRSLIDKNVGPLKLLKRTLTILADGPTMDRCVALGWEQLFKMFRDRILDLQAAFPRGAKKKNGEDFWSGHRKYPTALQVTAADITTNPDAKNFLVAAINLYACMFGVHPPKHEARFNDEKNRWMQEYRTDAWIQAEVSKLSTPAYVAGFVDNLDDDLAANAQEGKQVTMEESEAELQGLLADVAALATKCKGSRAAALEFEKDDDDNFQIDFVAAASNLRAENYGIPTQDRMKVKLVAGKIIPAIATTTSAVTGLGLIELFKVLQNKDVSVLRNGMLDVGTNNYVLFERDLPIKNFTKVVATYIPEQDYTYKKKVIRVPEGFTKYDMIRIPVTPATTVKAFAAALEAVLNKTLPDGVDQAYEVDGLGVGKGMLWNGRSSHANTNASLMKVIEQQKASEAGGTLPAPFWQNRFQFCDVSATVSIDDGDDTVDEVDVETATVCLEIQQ
As to the kind of experiment: Leishmania donovani Ubiquitin Activating Enzyme (LdE1). The format is functional. The following applies: 30 µM.

For assay [3], the target named is AMP-activated protein kinase, AMPK (Homo sapiens) (UniProt P54646+O43741+P54619+Q9UGJ0+Q9Y478+Q13131+Q9UGI9). As to the kind of experiment: AMP-dependent Kinase enzyme assay. An in vitro enzyme assay that detects ADP turnover that is directly proportional to AMPK activity. This uses naive AMPK that is activated during the assay with MK-8722. The format is functional. The following applies: 30 µM.

In assay [4] the target is Sialic acid-binding Ig-like lectin 9 (Homo sapiens) (UniProt Q9Y336). As to the kind of experiment: Hs-Siglec9 ALPHAscreen SOP 20170721. The note with it: 10 µM. For orientation: In Alpha technology, singlet oxygen from a donor bead excites a nearby acceptor bead.
Assay [5] relates to Trypanosoma cruzi. As to the kind of experiment: Trypanosoma cruzi phosphomannomutase and mannose-1-phosphate guanylyltransferase assay. In kind it is functional. The following applies: 10 µM.
Assay [6] concerns the target T2, Arginase-2, mitochondrial (Homo sapiens) (UniProt P78540).
T2 sequence (whole entry): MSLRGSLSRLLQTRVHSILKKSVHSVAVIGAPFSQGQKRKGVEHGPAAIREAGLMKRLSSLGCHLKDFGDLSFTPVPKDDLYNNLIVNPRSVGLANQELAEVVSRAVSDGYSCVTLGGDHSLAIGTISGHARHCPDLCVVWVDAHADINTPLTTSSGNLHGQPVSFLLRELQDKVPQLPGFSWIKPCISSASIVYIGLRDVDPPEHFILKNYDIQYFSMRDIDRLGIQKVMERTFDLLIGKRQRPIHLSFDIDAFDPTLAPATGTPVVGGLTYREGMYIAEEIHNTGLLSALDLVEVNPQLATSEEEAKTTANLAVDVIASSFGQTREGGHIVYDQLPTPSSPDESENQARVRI
Nature of the assay: in vitro enzyme assay to detect the production of urea directly proportional to the activity of Arginase II. Note: in the data most compounds retested in dose-response had high values. The note with it: 33.3 µM. The format is functional.

Assay [7] deals with T3, Proteasome subunit beta (Trypanosoma cruzi) (UniProt O96673).
T3 sequence (whole entry): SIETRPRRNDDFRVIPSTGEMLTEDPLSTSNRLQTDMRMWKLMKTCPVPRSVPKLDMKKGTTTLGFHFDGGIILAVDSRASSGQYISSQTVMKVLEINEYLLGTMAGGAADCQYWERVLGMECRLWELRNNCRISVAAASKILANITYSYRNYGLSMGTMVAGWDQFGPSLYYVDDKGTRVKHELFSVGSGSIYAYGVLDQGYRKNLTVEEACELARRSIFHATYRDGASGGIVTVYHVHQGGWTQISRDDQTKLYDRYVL
As to the kind of experiment: Trypanosoma cruzi proteasome chymotrypsin-like activity (TcProtChymo) assay. Note: in the data most compounds retested in dose-response had high values. The format is functional. The note with it: 9.37 µM.

For assay [8], the species on record is Homo sapiens. Nature of the assay: To identify inhibition of the IFN signalling (Jak-Stat) pathway via expression of an eGFP reporter gene under the control of an IFN-stimulated response element (ISRE) containing MxA promoter. In kind it is functional. The note with it: 30 µM.
Assay [9] addresses T4, Tyrosyl-tRNA synthetase, putative (Trypanosoma cruzi (strain CL Brener)) (UniProt Q4DSP6).
T4 sequence (whole entry): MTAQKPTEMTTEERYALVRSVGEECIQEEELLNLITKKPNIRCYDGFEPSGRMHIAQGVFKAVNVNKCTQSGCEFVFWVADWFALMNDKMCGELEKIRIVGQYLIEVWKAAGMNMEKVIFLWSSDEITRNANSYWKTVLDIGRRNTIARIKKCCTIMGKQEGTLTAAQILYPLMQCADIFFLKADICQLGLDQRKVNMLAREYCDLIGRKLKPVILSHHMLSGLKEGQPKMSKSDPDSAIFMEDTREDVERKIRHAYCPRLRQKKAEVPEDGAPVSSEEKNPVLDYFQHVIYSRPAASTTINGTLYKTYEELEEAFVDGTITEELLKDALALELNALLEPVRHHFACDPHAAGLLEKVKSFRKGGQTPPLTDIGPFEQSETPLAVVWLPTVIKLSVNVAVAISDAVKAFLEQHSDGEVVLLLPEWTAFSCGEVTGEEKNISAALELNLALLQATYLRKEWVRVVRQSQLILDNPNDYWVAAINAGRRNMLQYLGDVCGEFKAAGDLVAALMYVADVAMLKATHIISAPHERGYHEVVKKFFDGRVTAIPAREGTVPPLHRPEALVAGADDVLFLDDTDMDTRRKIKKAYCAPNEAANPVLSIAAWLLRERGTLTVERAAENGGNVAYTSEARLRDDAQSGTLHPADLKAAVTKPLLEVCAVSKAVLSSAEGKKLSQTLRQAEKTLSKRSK
As to the kind of experiment: Trypanosoma cruzi tyrosyl tRNA synthetase (TcYRS) _High Tyrosine SOP. Note: in the data most compounds retested in dose-response had high values. The note with it: 30 µM. In kind it is functional.

Assay [10] deals with T4, Tyrosyl-tRNA synthetase, putative (Trypanosoma cruzi (strain CL Brener)). Nature of the assay: Trypanosoma cruzi tyrosyl tRNA synthetase (TcYRS) SOP. In kind it is functional. The note with it: 30 µM.
Assay [11] addresses Chromo domain-containing protein 1 (Saccharomyces cerevisiae (strain ATCC 204508 / S288c) (Baker's yeast)) (UniProt P32657). As to the kind of experiment: ScCHD-1 Enzyme Inhibition Assay. Note: in the data most compounds retested in dose-response had high values. The following applies: 30 µM. The format is functional.

For some of these results: Entries with a potency or affinity are not part of this list.

Sequence of Sialic acid-binding Ig-like lectin 9 (Homo sapiens) (Q9Y336 whole entry): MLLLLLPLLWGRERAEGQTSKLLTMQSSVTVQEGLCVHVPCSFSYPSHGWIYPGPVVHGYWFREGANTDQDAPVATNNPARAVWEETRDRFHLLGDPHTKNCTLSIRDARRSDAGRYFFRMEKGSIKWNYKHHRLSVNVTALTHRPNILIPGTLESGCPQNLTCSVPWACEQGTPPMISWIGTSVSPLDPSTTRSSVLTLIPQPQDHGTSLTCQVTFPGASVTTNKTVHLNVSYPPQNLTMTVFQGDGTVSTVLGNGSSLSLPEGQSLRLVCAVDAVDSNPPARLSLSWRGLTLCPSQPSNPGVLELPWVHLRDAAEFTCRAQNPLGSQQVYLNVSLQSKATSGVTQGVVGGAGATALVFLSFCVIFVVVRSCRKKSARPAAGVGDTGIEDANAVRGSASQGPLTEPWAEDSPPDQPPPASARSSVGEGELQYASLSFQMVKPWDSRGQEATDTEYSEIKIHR
Sequence of Chromo domain-containing protein 1 (Saccharomyces cerevisiae (strain ATCC 204508 / S288c) (Baker's yeast)) (P32657 whole entry, the tested form may be a part): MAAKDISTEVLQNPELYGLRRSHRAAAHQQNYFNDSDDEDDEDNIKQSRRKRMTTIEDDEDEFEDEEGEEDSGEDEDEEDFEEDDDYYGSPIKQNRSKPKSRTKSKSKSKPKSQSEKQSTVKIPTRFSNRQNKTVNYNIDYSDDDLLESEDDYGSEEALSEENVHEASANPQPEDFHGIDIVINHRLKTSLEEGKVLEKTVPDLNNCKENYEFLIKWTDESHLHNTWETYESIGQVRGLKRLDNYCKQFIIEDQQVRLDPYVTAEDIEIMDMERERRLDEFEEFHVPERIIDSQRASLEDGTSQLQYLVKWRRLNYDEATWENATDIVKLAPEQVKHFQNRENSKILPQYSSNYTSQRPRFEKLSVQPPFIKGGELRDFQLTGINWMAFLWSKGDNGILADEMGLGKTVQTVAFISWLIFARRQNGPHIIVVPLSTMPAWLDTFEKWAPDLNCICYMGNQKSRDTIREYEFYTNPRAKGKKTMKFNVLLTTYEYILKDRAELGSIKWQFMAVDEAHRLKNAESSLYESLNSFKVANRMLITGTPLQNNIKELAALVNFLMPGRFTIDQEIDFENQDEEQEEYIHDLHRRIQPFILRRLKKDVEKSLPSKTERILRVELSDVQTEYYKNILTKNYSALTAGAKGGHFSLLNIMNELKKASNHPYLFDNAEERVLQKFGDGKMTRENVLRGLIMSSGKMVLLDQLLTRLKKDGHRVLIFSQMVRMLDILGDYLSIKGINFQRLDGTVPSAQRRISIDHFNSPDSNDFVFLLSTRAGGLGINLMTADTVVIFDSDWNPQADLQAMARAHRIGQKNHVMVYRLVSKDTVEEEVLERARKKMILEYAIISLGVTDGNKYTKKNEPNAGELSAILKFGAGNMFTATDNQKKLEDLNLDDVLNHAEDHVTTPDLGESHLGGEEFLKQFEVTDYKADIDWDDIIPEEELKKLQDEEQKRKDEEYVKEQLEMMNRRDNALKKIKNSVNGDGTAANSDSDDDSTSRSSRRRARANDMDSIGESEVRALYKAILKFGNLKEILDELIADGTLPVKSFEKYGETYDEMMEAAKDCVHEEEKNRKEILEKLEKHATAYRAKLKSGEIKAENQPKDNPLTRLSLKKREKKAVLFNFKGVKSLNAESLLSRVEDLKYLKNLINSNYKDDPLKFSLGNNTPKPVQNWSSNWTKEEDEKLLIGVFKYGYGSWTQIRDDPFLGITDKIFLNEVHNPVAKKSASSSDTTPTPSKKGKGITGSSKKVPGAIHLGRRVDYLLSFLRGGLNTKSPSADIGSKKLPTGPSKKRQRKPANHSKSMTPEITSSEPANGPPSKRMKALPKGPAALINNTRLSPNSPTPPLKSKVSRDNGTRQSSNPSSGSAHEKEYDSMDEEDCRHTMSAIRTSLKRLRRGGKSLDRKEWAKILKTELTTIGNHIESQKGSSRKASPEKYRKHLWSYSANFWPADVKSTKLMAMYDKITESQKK
Sequence of Protein translocase subunit SecA (Escherichia coli (strain K12)) (P10408 whole entry): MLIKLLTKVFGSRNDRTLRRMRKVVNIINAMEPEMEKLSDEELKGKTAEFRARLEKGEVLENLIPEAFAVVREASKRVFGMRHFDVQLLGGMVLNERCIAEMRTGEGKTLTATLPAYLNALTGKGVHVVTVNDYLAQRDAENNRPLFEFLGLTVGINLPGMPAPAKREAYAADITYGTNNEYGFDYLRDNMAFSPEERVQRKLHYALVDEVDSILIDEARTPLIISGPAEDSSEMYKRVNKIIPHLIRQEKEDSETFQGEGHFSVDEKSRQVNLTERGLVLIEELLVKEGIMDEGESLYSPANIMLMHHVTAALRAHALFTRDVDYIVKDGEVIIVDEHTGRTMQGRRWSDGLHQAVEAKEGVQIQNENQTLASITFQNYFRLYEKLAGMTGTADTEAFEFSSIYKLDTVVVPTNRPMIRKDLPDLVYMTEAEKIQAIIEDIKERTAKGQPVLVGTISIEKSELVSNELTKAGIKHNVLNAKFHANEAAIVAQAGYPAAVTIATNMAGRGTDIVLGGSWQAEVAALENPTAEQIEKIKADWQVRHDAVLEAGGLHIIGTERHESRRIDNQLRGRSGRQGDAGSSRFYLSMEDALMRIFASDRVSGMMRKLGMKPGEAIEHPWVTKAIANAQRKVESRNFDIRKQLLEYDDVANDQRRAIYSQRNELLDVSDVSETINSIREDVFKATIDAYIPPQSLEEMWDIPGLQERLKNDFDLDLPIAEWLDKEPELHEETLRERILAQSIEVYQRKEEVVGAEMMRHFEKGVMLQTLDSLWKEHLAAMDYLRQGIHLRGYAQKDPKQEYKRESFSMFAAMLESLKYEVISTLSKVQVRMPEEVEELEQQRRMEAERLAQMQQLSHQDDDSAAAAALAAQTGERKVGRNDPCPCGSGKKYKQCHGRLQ

With `O=C(Cc1ccc2c(c1)OCCO2)NCCc1nnc2n1CCC2`, the Percent Effect in [1] is -2.17%; in assay [2] it was 24.3%; in assay [3], 22.3%; in [4], -3.07%; in assay [5], 3.87%; in [6] it was -7.62%. Further, the Percent Effect in [7] was 10.8%; in assay [8] it was 2.82%; in assay [9], 4.43%; in assay [10], 18.5%; in assay [11] it was -9.97%.
Consider `Cc1nc(CN2CCOCC3(CCN(c4cccnc4)CC3)C2)cs1`, for which the Percent Effect in assay [1] is -4.45%; in [2], 5.41%; in assay [3], 0.402%; in assay [4], -0.618%; in assay [5], -2.34%; in assay [6], 2.08%. The Percent Effect in [7] turned out to be 14.4%; in assay [8], 4.77%; in [9], 3.96%; in [10] it was 11%; in [11], 3.31%.
Take `CC(C)c1nnc(NC(=O)NCc2ccc(CO)c(F)c2)s1`: the Percent Effect was -5.17% in assay [1]; 11.4% in [2]; -2.17% in assay [3]; -0.945% in assay [4]; -1.95% in assay [5]; 3.66% in assay [6]. Besides, the Percent Effect in assay [7] is 11.8%; in assay [8] it was 26.1%; in assay [9], -5.21%; in assay [10], -2.53%; in assay [11], -11.2%.
Regarding `CCn1cc(CN2CCCN(C(=O)C3=NN(C)C(=O)CC3)CC2)cn1`, the Percent Effect was 0.989% in assay [1]; 18.2% in assay [2]; 0.0374% in assay [3]; -13.6% in assay [4]; -0.686% in [5]; 6.11% in [6]. Also, the Percent Effect is 13.7% in assay [7]; 29.5% in assay [8]; 5.71% in assay [9]; 0% in [10]; -17.5% in [11].
Consider `COCCO[C@H]1CCN(C(=O)c2ccno2)[C@H]1Cc1cnn(C)c1`, for which the Percent Effect is -1.65% in assay [1]; -2.7% in assay [2]; -2.17% in [3]; -4.71% in assay [4]; -2.54% in assay [5]; 1.67% in assay [6]. In addition, the Percent Effect in assay [7] is 2.79%; in assay [8], -28.8%; in [9], 4.95%; in assay [10], -3.66%; in assay [11], 1.61%.
In the case of `O=C1CC[C@@H]2[C@@H](CCN2C(=O)c2ccsc2)N1CC1CC1`, the Percent Effect in assay [1] was -4.27%; in assay [2], -2.7%; in assay [3] it was 6.58%; in assay [4], -0.934%; in assay [5], 4.2%; in assay [6], 2.23%. Moreover, the Percent Effect was 21.4% in assay [7]; -14.4% in assay [8]; 4.32% in assay [9]; 7.69% in assay [10]; 2.18% in [11].
As for `CCS(=O)(=O)NC(C(=O)NC)c1ccc(F)c(F)c1` (stereo unspecified), the Percent Effect is -1.19% in assay [1]; 2.7% in [2]; -9.93% in assay [3]; 0.659% in assay [4]; 0.195% in assay [5]; 2.92% in assay [6]. Besides, the Percent Effect in [7] was 10.7%; in [8] it was -11.3%; in assay [9], 9.9%; in [10] it was 20.7%; in assay [11], -7.3%.
As for `O=C(c1ccc2c(c1)OCO2)N1CCCSCC1CN1CCCC1` (stereo unspecified), the Percent Effect in assay [1] was -4.51%; in assay [2] it was 7.79%; in [3] it was 6.33%; in assay [4], 7.89%; in assay [5] it was -1.08%; in assay [6], 5.81%. Further, the Percent Effect is 8.53% in [7]; -0.0393% in assay [8]; 8.47% in [9]; 11.5% in assay [10]; -7.09% in assay [11].
Regarding `CCCOc1cc(C)ccc1NC(=O)NCCC(=O)N(C)C`, the Percent Effect in assay [1] is -4.1%; in assay [2] it was 13.7%; in [3] it was -1.53%; in assay [4], -3%; in [5], -3.33%; in assay [6], 4.09%. For the same compound, the Percent Effect in assay [7] is 20.6%; in [8] it was 10.2%; in assay [9], 6.45%; in [10] it was 15%; in [11] it was -2.56%.
`CNc1cc2c(nn1)CCN(C(=O)c1ccoc1)C2`: the Percent Effect in [1] was -0.747%; in assay [2], 7.79%; in assay [3], 7.77%; in assay [4] it was -6.29%; in assay [5], -1.27%; in assay [6], 4%. For the same compound, the Percent Effect in assay [7] is 16.6%; in assay [8], 27%; in [9] it was 1.91%; in assay [10], -25.9%; in [11], -15%.
With `O=S(=O)(C1CC1)N1CCOCC2(CCN(c3ccccn3)C2)C1` (stereo unspecified), the Percent Effect is -6.13% in [1]; 1.33% in [2]; 15.1% in assay [3]; -7.58% in assay [4]; -5.7% in assay [5]; -6.51% in assay [6]. The Percent Effect in assay [7] was 7.21%; in assay [8] it was 3.01%; in assay [9], -6.35%; in [10] it was -5.13%; in assay [11], -5.08%.

The values are drawn from ChEMBL document CHEMBL3988442, “University of Dundee, Small-Polar-MMV Screening Library” (2021).
